Measured values reported in PubChem BioAssay (Tox21).
Where “and” joins values, the source holds several entries; their conditions need not be identical. Equal values may be shown once. Results filed as inconclusive are left out. A call without a number means that no potency is given here. Calls of active or inactive are those of the source. Unless noted, the call rests on the fitted dose curve.

Tests used:
[1] = Nuclear factor erythroid 2-related factor 2/antioxidant responsive element (Nrf2/ARE) small molecule agonists: qHTS cell viability counter screen in human keratinocytes (AID 1919968; active means well fitted curve in the direction sought with a large enough effect in the repeat runs; an effect the other way counts as inactive or inconclusive; further: nearly all actives have a fitted effect of over 55% in size)
In short: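 Viability counter-screen: KeratinoSens reporter cells, DMSO-delivered compounds, 23 h at 37 C, CellTiter-Fluor fluorescence.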

[2] = Nuclear factor erythroid 2-related factor 2/antioxidant responsive element (Nrf2/ARE) small molecule agonists: luciferase reporter gene qHTS assay in human keratinocytes (AID 1919969); further: nearly all actives have a fitted effect of over 35% in size; further: potency means the concentration at half of the fitted maximal effect
[3] = target: Gonadotropin-releasing hormone receptor (Homo sapiens) (UniProt P30968); experiment: Human gonadotropin-releasing hormone receptor (GnRHR) small molecule agonists, calcium flux assay in GnRHR-HEK293 cells (AID 1920063); further: nearly all actives have a fitted effect of over 35% in size
Chain of Gonadotropin-releasing hormone receptor (Homo sapiens) (P30968 whole entry, looked up): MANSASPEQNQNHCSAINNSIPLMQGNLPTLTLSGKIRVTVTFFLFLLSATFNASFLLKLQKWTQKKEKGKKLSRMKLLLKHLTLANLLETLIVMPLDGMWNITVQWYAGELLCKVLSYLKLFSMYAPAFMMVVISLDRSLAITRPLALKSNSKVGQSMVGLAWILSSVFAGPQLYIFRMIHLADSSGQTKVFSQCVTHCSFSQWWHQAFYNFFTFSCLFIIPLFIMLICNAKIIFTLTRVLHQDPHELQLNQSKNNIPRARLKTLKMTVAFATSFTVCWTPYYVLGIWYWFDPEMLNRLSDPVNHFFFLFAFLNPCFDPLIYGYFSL
In short: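 Tox21-format agonist screen using human GnRHR-expressing HEK293 cells and a fluorescent calcium dye; kinetic 3-min fluorescence reading after compound addition, 15-point concentration series run in triplicate.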

[4] = target: KiSS-1 receptor (Homo sapiens) (UniProt Q969F8); experiment: Human kisspeptin (KISS1R) small molecule agonists, calcium flux assay in KISS1R-HEK293 cells (AID 1920064; active means well fitted curve in the direction sought with a large enough effect in the repeat runs; an effect the other way counts as inactive or inconclusive)
Chain of KiSS-1 receptor (Homo sapiens) (Q969F8 whole entry, looked up): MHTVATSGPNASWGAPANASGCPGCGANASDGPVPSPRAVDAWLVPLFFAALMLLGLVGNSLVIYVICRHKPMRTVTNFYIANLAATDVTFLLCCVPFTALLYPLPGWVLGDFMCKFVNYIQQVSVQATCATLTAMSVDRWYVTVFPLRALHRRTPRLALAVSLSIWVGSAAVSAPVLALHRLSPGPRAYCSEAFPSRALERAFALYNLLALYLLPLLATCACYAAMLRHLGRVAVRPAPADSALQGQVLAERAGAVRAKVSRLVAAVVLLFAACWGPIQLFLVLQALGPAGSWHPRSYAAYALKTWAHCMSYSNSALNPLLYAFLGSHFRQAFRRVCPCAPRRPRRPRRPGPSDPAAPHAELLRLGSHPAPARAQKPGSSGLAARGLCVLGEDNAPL
In short: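 Intracellular calcium mobilization in KISS1R-HEK293 cells was recorded by fluorescence (Ex/Em 480/540) for 3 min following compound addition to cells pre-loaded 1 h with calcium dye.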

[5] = G protein-coupled receptor (GPCR) small molecule agonists, calcium flux assay: HEK293 wild type cell line counter screen (AID 1920065)
In short: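 In this agonist-mode screen, ATP is the positive control and DMSO the vehicle. Cells grow 18 h before a 1 h dye incubation at 37 C; signal is taken at Ex/Em 480/540 over 3 min.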

[6] = p53 small molecule agonists, cell-based qHTS assay with human liver microsomes (AID 1963577);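 further: p53 response element beta-lactamase reporter cells with liver microsomes plus NADPH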
In short: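 In this qHTS, p53 response-element beta-lactamase cells receive test compound together with a microsome/NADPH activating system (0.5 mg/mL final each) and are incubated 16 h at 37 C before LiveBLAzer fluorescence detection.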

[7] = p53 small molecule agonists, cell-based qHTS assay with rat liver microsomes (AID 1963578)
In short: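 Agonist mode in p53RE-bla reporter cells, with compounds co-incubated 16 h at 37 C alongside 0.5 mg/mL rat liver microsomes and 0.5 mg/mL NADPH (final), followed by a 2 h LiveBLAzer detection step.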

[8] = p53 small molecule agonists, cell-based qHTS assay with human liver microsomes: qHTS cell viability counter screen (AID 1963579); further: nearly all actives have a fitted effect of over 45% in size
In short: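 Metabolically activated exposure: compounds, human liver microsomes and NADPH (0.5 mg/mL final apiece) were added to p53RE-bla cells seeded 5 h earlier, left 16 h at 37 C, and then assessed for viability by CellTiter-Glo luminescence.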

[9] = p53 small molecule agonists, cell-based qHTS assay with rat liver microsomes: qHTS cell viability counter screen (AID 1963580); further: nearly all actives have a fitted effect of over 45% in size
In short: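 HCT-116 p53RE-bla, 4,000 cells/well, 5 h pre-incubation; cpd + rat liver microsomes 0.5 mg/mL + NADPH 0.5 mg/mL (final); 16 h, 37 C; CellTiter-Glo, 30 min RT; luminescence.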

[10] = p53 small molecule agonists, cell-based qHTS assay: qHTS cell viability counter screen (AID 1963581); further: nearly all actives have a fitted effect of over 45% in size
In short: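 Compounds are pinned onto HCT-116 p53RE-bla cells and left 16 h at 37 C. Following the reporter FRET read, ATP is quantified by CellTiter-Glo luminescence after 30 min at room temperature.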

[11] = p53 small molecule agonists, cell-based qHTS assay (AID 1963582; active means well fitted activation curve with a large enough effect in the signal ratio in the repeat runs, not every such curve was filed as active; the % refers to the signal ratio)
In short: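 Agonist activity was scored from beta-lactamase FRET fluorescence in p53RE-bla cells treated 16 h at 37 C with compounds in DMSO, substrate incubation being 2 h at room temperature.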

[12] = target: 5-hydroxytryptamine receptor 2A (Homo sapiens) (UniProt P28223); experiment: 5-hydroxytryptamine receptor 2A (HTR2A) small molecule agonists, cell-based qHTS assay (AID 1963587); further: nearly all actives have a fitted effect of over 30% in size; further: potency means the concentration at half of the fitted maximal effect
Chain of 5-hydroxytryptamine receptor 2A (Homo sapiens) (P28223 whole entry, looked up): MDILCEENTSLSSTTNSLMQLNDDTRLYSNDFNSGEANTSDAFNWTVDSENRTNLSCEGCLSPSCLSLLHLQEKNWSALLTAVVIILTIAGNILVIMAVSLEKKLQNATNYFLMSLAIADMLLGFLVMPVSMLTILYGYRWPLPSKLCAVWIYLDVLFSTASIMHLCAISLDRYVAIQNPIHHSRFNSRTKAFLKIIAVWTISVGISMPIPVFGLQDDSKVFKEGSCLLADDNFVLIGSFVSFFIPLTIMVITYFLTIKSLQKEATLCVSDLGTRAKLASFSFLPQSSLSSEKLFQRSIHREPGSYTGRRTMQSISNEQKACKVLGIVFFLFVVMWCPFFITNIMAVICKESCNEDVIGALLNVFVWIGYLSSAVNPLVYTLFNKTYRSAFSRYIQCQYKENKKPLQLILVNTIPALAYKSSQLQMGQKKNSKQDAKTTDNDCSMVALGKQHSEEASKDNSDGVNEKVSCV
In short: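 Kinetic calcium-flux fluorescence (2 min, 1 sec intervals) after compound addition in agonist mode. HTR2A-CHO cells were cultured 18 h, then dye-loaded 1 h at 37 C.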

[13] = target: Muscarinic acetylcholine receptor M1 (Homo sapiens) (UniProt P11229); experiment: Cholinergic receptor muscarinic 1 (CHRM1) small molecule antagonists, cell-based qHTS assay (AID 1963588); further: nearly all actives have a fitted effect of over 40% in size
Chain of Muscarinic acetylcholine receptor M1 (Homo sapiens) (P11229 whole entry, looked up): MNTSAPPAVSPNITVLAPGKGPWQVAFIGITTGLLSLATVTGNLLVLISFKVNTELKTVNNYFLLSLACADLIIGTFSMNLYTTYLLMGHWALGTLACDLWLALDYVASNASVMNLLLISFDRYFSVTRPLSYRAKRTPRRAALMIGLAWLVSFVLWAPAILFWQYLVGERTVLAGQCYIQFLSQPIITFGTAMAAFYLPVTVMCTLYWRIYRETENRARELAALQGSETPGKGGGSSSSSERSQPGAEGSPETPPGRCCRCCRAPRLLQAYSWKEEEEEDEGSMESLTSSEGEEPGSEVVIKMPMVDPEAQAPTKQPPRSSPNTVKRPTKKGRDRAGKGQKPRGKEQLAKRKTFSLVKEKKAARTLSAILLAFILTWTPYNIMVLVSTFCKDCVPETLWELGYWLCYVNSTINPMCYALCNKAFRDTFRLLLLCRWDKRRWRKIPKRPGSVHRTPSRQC
In short: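 CHRM1-CHO calcium-flux assay, antagonist mode. Cells were seeded 18 h, dye-loaded 1 h at 37 C and given compound for 5 min at RT, then acetylcholine was added at 50nM. FDSS fluorescence was read 3 min; 15 concentrations, three runs.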

[14] = target: Muscarinic acetylcholine receptor M1 (Homo sapiens) (UniProt P11229); experiment: Cholinergic receptor muscarinic 1 (CHRM1) small molecule agonists, cell-based qHTS assay (AID 1963589); further: nearly all actives have a fitted effect of over 35% in size
In short: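 Stable CHRM1-CHO cells (human receptor) were incubated 18 h, dye-loaded for 1 h at 37 C and exposed to test compounds for agonist activity, with calcium-dependent fluorescence followed kinetically.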

[15] = cAMP Responsive Elements (CRE) small molecule agonists, cell-based qHTS assay (AID 1963590)
In short: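 FRET-based beta-lactamase readout (LiveBLAzer B/G, 2 h RT) quantified CRE activation in HEK 293T CRE-bla cells after 3 h treatment with DMSO-dissolved compounds.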

[16] = cAMP Responsive Elements (CRE) small molecule antagonists, cell-based qHTS assay (AID 1963591; active means well fitted inhibition curve with a large enough effect in the signal ratio in the repeat runs, not every such curve was filed as active; the % refers to the signal ratio)
In short: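 qHTS in CRE-bla HEK 293T cells: compound in DMSO, then 0.25 uM NKH477 (final), 3 h at 37 °C/5% CO2; beta-lactamase FRET read-out after 2 h substrate incubation.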

[17] = target: Beta-2 adrenergic receptor (Homo sapiens) (UniProt P07550); experiment: Adrenergic beta2 receptor (ADRB2) small molecule antagonists, cell-based qHTS assay (AID 1963592); further: series mostly up to about 92 µM; nearly all actives have a fitted effect of over 50% in size
Chain of Beta-2 adrenergic receptor (Homo sapiens) (P07550 whole entry, looked up): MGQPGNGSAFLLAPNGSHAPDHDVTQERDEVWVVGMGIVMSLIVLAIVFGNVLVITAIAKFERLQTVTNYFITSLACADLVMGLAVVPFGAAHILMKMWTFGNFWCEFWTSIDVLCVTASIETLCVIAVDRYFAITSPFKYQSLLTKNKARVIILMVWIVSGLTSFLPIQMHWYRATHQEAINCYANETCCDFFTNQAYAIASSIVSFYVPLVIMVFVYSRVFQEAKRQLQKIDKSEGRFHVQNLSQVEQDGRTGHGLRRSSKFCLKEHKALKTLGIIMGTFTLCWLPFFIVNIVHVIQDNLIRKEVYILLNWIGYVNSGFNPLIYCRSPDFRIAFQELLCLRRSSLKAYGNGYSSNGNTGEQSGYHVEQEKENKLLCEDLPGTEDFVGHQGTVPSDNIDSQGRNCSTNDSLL
In short: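 Cells (CHO, stable ADRB2 overexpression) incubated 18-20hr at 37C; compounds added from DMSO; agonist mix (1nM isoproterenol, 100uM IBMX, 25uM Ro-20-1724) added; 0.5hr RT; d2-cAMP and anti-cAMP-cryptate added; 1hr RT; 665/615 nm read.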

[18] = target: D(2) dopamine receptor (Homo sapiens) (UniProt P14416); experiment: Dopamine D2 receptor (DRD2) small molecule agonists, cell-based qHTS assay (AID 1963594); further: nearly all actives have a fitted effect of over 35% in size
Chain of D(2) dopamine receptor (Homo sapiens) (P14416 whole entry, looked up): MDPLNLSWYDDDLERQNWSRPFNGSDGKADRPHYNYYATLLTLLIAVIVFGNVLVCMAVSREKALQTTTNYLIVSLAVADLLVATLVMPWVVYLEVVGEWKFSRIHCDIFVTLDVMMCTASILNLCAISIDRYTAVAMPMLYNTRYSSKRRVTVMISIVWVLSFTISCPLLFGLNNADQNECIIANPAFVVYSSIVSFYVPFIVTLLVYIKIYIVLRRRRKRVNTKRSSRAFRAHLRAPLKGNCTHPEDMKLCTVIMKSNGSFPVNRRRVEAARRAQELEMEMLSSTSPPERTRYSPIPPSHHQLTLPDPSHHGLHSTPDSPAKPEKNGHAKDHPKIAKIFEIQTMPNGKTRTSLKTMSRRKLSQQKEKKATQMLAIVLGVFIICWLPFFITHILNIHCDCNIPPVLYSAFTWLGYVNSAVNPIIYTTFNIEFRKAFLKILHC
In short: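 cAMP accumulation in DRD2-HEK293 cells measured by HTRF after 1 h detection; compounds added 10 min before NKH477 (200nM […]) forskolin-analogue stimulation, 30 min at room temperature, with Ro20-1724 present at 0.1 mM final.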

[19] = target: D(2) dopamine receptor (Homo sapiens) (UniProt P14416); experiment: Dopamine D2 receptor (DRD2) small molecule antagonists, cell-based qHTS assay (AID 1963595; active means well fitted inhibition curve with a large enough effect in the signal ratio in the repeat runs, with a control signal flat; the % refers to the signal ratio)
In short: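 Antagonism was scored as restored cAMP in HEK293-DRD2 cells. These cells were stimulated with 200 nM NKH477 and 12 nM quinpirole for 30 min at room temperature, in the presence of 0.1 mM Ro20-1724.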

[20] = target: 5-hydroxytryptamine receptor 2A (Homo sapiens) (UniProt P28223); experiment: 5-hydroxytryptamine receptor 2A (HTR2A) small molecule antagonists, cell-based qHTS assay (AID 1963586); further: nearly all actives have a fitted effect of over 45% in size
In short: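 Antagonist-mode intracellular calcium assay: DOI (4 nM) added after 5 min compound pre-incubation at room temperature to dye-loaded HTR2A-CHO cells. Fluorescence followed for 3 min, sampled every second.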

| Structure (SMILES) | Potency [1] | Potency [2] | Potency [3] | Potency [4] | Potency [5] | Potency [6] | Potency [7] | Potency [8] | Potency [9] | Potency [10] | Potency [11] | Potency [12] | Potency [13] | Potency [14] | Potency [15] | Potency [16] | Potency [17] | Potency [18] | Potency [19] | Potency [20] |
| --- | --- | --- | --- | --- | --- | --- | --- | --- | --- | --- | --- | --- | --- | --- | --- | --- | --- | --- | --- | --- |
| CCCCC(CC)C(=O)Cl (configuration not stated) | inactive | inactive | inactive | inactive | inactive | inactive | inactive | inactive | inactive | inactive | inactive | inactive | inactive | inactive | inactive | inactive | inactive | inactive | inactive |  |
| NCCc1ccc(O)cc1 | inactive | 29.8 µM (active) | inactive | inactive | inactive | inactive | inactive | inactive | inactive | inactive | inactive | 5.45 µM (active) and 8.49 µM (active) | inactive | inactive | inactive |  | inactive | inactive | inactive |  |
| CNC(=O)Oc1ccccc1C1OCCO1 | inactive | inactive | inactive | inactive | inactive | inactive | inactive | inactive | inactive | inactive | inactive | inactive | inactive | inactive | inactive | inactive | inactive | inactive | inactive |  |
| Cc1cccc(C)c1N | inactive | inactive | inactive | inactive | inactive | inactive | inactive | inactive | inactive | inactive | inactive |  | inactive | inactive | inactive | inactive | inactive | inactive | inactive |  |
| CC(C)c1cccc(C(C)C)c1O | inactive | inactive | inactive | inactive | inactive | inactive | inactive | inactive | inactive | inactive | inactive |  |  |  | inactive | inactive | inactive | inactive | inactive |  |
| CC(C)=CC1C(C(=O)OCc2cccc(Oc3ccccc3)c2)C1(C)C (configuration not stated) | inactive | inactive | inactive | inactive | inactive | inactive | inactive | inactive | inactive | inactive | inactive | inactive | inactive | inactive |  | inactive | inactive | inactive | inactive |  |
| CCCCCON=O | inactive | inactive | inactive | inactive | inactive | inactive | inactive | inactive | inactive | inactive |  | inactive | inactive | inactive | inactive | inactive | inactive | inactive | inactive | inactive |
